PfGluPho inh: PfG6PD (Plasmodium falciparum) enzyme inhibition | AID 504690 | inhibition, % at 20 µM | PfGluPho enzyme, NADPH resazurin-diaphorase fluorescence | actives 0.78% (n = 350,000);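 active = inhibition reaching at least a set limit at 20 µM in the primary screen, cut at about 59% in these data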;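 also: 0% = DMSO wells with substrate and 100% = DMSO wells lacking glucose-6-phosphate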
CRFR2-BP antag: blocks CRF-induced signaling of the CRF-BP/CRF-R2 complex; HEK293 CRF-R2/CRF-BP, CRF-induced calcium fluorescence; AID 588475; actives 0.59% (n = 350,000); inhibition, % at 11.8 µM;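 active = inhibition of the ligand-induced calcium signal above about 50% at the single tested concentration, limit read from the data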
CRFBP-R2 agonist: agonists of human CRF-binding protein/CRF-R2 receptor complex; HEK293 CRF-R2/CRF-BP, calcium dye fluorescence (FLIPR); percent of saturating CRF peptide response; activation, % at 13.2 µM; actives 0.46% (n = 350,000); AID 588473;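 active = activation of at least 50%, plus an integration ratio under a set limit after plate pattern correction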;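 also: plate controls were neutral control wells without compound for no effect and CRF at EC100 for full effect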
aDG glyco act: increases alpha dystroglycan glycosylation | Pro5-aDG cells, alpha-DG glycosylation AlphaScreen (IIH6); 0% Pro5, 100% B10-LARGE cell signal | actives 0.22% (n = 360,000) | activation, % at 10 µM;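 active = activation of at least 8% versus controls, or a plate z-score of at least 8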;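 also: Pro5 are CHO cells carrying HIG-tagged alpha-DG that lacks glycosylation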
Cardio protect: modulators protecting cardiomyocytes from myocardial damage; H9c2 cardiomyocytes, H2O2 injury protection, ATPLite, 2 h; actives 0.63% (n = 360,000); protection from H2O2 cell death, % at 20 µM;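 active = compounds giving at least 50% protection of heart cells from peroxide-induced death in the single-dose screen, raw or plate-pattern-corrected value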;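 also: 0% = DMSO wells with peroxide and 100% = DMSO wells without peroxide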
FAS TE block: FAS thioesterase (human) inhibition; AID 602261; P49327; inhibition, % at 15 µM; actives 0.67% (n = 360,000); recombinant FAS-TE, OMFH fluorogenic substrate, fluorescence endpoint;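 active = compounds whose normalised, plate-corrected inhibition of enzyme fluorescence in the single-dose primary screen is 50% or more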;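 also: 0% = DMSO with enzyme and 100% = substrate without enzyme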
Target sequence (P49327 whole entry, looked up): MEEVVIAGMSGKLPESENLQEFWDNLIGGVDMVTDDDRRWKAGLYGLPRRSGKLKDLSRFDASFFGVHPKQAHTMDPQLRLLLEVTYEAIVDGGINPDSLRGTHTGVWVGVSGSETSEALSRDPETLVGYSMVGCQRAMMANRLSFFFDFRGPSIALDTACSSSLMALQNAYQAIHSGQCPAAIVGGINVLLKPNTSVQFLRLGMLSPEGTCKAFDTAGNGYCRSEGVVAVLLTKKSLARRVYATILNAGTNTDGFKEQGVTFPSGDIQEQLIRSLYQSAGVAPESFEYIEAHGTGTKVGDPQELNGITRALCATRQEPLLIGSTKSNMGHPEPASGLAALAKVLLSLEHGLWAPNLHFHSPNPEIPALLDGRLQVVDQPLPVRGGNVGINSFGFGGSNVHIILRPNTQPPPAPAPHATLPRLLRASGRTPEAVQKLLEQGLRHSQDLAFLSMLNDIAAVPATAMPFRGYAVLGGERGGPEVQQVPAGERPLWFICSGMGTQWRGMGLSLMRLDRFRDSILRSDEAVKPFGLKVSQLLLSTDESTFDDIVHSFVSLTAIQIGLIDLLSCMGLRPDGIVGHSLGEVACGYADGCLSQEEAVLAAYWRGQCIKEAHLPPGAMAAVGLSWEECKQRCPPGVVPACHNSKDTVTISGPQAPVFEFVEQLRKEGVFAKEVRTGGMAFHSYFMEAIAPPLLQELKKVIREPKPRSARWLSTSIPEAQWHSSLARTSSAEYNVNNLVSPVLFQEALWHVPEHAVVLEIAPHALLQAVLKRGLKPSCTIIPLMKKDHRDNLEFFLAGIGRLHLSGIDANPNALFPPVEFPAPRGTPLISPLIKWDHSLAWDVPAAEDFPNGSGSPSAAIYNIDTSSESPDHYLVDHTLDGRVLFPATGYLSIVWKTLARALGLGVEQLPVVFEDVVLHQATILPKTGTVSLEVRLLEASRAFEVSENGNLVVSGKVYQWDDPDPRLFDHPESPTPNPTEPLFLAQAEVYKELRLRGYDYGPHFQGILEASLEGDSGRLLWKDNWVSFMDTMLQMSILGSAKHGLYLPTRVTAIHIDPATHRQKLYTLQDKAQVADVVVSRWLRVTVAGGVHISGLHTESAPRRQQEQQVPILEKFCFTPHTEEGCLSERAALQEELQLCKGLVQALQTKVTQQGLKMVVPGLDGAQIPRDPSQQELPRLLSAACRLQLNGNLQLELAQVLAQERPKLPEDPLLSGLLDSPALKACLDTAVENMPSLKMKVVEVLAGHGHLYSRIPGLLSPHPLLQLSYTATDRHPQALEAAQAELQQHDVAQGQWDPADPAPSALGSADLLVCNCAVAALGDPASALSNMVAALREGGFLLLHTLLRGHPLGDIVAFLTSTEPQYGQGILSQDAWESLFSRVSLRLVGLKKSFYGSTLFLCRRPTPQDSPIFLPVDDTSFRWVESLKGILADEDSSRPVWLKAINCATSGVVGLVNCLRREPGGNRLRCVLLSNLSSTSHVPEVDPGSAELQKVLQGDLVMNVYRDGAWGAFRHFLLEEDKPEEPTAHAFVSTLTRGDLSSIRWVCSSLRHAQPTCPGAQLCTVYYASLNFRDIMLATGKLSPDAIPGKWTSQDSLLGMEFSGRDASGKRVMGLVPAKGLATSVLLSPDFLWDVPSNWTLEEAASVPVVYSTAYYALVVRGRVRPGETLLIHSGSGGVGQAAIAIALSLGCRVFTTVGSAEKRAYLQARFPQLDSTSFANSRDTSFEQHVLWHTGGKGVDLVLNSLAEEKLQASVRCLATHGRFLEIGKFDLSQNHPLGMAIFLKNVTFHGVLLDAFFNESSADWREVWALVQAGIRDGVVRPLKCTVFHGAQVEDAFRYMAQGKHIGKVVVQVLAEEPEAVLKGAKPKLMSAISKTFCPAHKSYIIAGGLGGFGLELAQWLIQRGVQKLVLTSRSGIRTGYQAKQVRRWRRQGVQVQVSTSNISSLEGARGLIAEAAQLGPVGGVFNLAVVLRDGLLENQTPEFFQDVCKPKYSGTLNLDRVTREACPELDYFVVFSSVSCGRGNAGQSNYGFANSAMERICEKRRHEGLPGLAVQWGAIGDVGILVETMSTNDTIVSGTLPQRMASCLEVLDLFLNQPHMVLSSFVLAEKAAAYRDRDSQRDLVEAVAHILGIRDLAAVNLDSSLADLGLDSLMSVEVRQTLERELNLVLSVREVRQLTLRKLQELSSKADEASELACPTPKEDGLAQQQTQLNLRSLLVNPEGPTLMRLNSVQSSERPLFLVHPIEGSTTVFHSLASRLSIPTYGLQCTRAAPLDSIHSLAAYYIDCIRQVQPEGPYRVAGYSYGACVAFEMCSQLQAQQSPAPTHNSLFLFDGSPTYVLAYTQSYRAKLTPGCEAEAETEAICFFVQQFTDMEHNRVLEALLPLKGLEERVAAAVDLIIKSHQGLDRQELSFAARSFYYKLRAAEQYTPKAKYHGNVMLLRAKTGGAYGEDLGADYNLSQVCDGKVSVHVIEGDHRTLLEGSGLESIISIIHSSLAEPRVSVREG
Starred values were filed as active, the others as inactive; . = no result shown. This is a sample that favours compounds with a hit; in the whole collection about 3.2% have one here.

SMILES	PfGluPho inh	CRFR2-BP antag	CRFBP-R2 agonist	aDG glyco act	Cardio protect	FAS TE block
CCN(CC)C(=O)Cn1c(=O)c2ccccc2n2c(=S)sc(-c3cccc(C)c3)c12	4.6	-122.9	55.3*	-0.1	-3.0	-28.8
COc1cc(NC(=O)c2cccc(COCC(F)(F)C(F)F)c2)cc(OC)c1OC	3.3	1.5	-8.3	0.6	-0.4	5.4
O=C(Nc1ccc(-n2cnnn2)cc1)c1cn2ccccc2n1	10.1	-63.9	104.0*	0.0	-12.1	-1.5
CCOc1cc(NC(=O)c2ccccn2)c(OCC)cc1NC(=O)c1ccccc1	-8.4	-3.0	0.4	-0.2	3.1	6.7
Cc1ccc2nc3c(cc(C(=O)NCc4ccco4)c(=N)n3C3CCCC3)c(=O)n2c1	.	.	.	0.2	4.6	-5.3
CCCN1CCc2c(sc(NC(=O)c3ccc(S(=O)(=O)N(C)c4ccccc4)cc3)c2C(=O)NC)C1	25.3	-62.8	63.1*	0.4	15.5	-100.0
CSc1ccccc1NC(=O)c1cc(-c2ccc3c(c2)OCO3)on1	-4.9	-1.8	2.2	0.1	-7.0	-9.1
COc1ccc2[nH]c(CN3CCC(n4nccc4NC(=O)C4CC4)CC3)c(C)c2c1	2.3	-0.9	-1.1	0.4	-3.5	-3.3
COc1ccc2c(c1OC)C(=O)N1c3cccc(Cl)c3C(=O)OC21 (stereo unspecified)	-7.5	-4.3	-2.0	0.0	-2.1	-1.4
Cn1ccc(C(=O)Nc2sc3c(c2C(N)=O)CCCCC3)n1	23.4	78.3*	0.2	-0.2	-12.2	-3.9
COCCNC(=O)CSc1nnc(NC(=O)C2CC(=O)N(c3ccccc3OC)C2)s1 (stereo unspecified)	16.0	0.6	-1.1	-0.1	3.7	-2.2
N=C1/C(=C\c2coc3ccccc3c2=O)C(=O)N=C2SC(c3ccncc3)=NN12	8.2	-117.5	158.6*	0.1	0.0	-20.0
O=S(=O)(Nc1ccc2c(c1)CCC2)c1cccs1	5.6	52.2*	1.4	0.0	-1.8	2.3
COc1ccc(OCCN2CCC(C(=O)NC(c3ccc(Cl)cc3)c3ncccc3C)CC2)cc1 (stereo unspecified)	.	.	.	0.2	12.7	4.2
O=C(O)c1ccc(/C=N/Nc2cccc(C(F)(F)F)c2)cc1	-4.4	76.1*	0.2	0.1	-4.8	8.9
C[C@H](CO)N1C[C@H](C)[C@H](CN(C)S(C)(=O)=O)OCc2cnnn2CCCC1=O	14.2	-12.2	-1.0	0.1	4.8	-9.2
O=c1c2ccccc2sn1-c1ccc(F)cc1	112.8*	3.6	11.5	0.6	-25.6	-11.7
CCCCC(=O)Nc1ccc(N2CCN(C(=O)c3ccco3)CC2)cc1	-1.8	9.4	0.2	0.1	-3.0	-6.6
C=CCn1c(SCc2ccc(F)cc2)nc2c1c(=O)[nH]c(=O)n2C	15.7	62.1*	-2.9	0.1	8.6	-4.0
Cc1ccc(NC(=O)COc2ccc(N(C)C(=O)C(C)(C)C)cc2)cc1S(=O)(=O)N1CCCCC1	11.2	3.6	-0.4	4.6*	-28.4	25.7
COc1cccc(CNC(=O)CN(c2ccc(C(C)C)cc2)S(=O)(=O)c2c(C)noc2C)c1	7.3	109.6*	1.6	0.0	3.2	15.2
COc1ccc(Cl)cc1NC(=O)c1ccoc1C	6.4	80.3*	-1.6	0.1	8.9	4.4
CCc1ccc(C(C)NC(=O)c2cc(C)oc2C)cc1 (stereo unspecified)	6.8	2.2	0.5	-0.4	55.8*	4.0
COc1cc(OC)cc(C(=O)N/N=C/c2ccc(OC)c(COc3ccc(F)cc3)c2)c1	-3.2	-45.2	62.1*	-0.3	4.4	19.9
COc1ccc(S(=O)(=O)N2CCN(C(=O)c3cc(C)nc4ccccc34)CC2)cc1OC	-4.3	-12.0	0.6	0.0	10.2	-8.5
SMILES	PfGluPho inh	CRFR2-BP antag	CRFBP-R2 agonist	aDG glyco act	Cardio protect	FAS TE block
O=C(CCc1nc2ccccc2c(=O)[nH]1)NNC(=O)c1ccc(Cl)cc1	7.2	8.1	-0.5	-0.1	60.7*	-2.7
CCOC(=O)c1c(NC(=O)c2c(Br)cnn2C)c(C#N)nn1-c1ccccc1	-7.0	67.3*	0.2	-0.1	11.6	13.4
COc1cc(CN2C[C@@H](CO)O[C@@H](n3cnc4c(Nc5ccccc5)ncnc43)C2)cc(OC)c1OC	.	.	.	-0.5	79.1*	-13.8
NC(=O)C1CCN(C(=O)c2ccc3c(=O)n(Cc4ccco4)c(SCc4ccc([N+](=O)[O-])cc4)nc3c2)CC1	-3.4	-33.0	2.3	0.1	6.3	21.0
CCOC(=O)c1sc(NC(=O)c2cc(-c3ccccc3)nc3ccccc23)c(C#N)c1C	49.2	34.8	53.1*	0.2	-32.4	32.7
COc1ccc([N+](=O)[O-])cc1N(CC(=O)NCCCOC(C)C)S(C)(=O)=O	-1.4	59.5*	-1.9	-0.1	4.7	-2.4
CCCCCCCNC(=O)C1CC(=O)N(C)C(=Nc2ccc(OC)cc2)S1 (stereo unspecified)	10.4	-21.3	2.3	0.3	0.0	26.2
O=C(COC(=O)COc1ccccc1)Nc1ncc(Cl)cc1Cl	-8.7	-5.1	-4.2	-0.1	6.0	-5.6
O=C1CC(c2ccccc2)CN1S(=O)(=O)c1ccccc1 (stereo unspecified)	12.3	65.2*	-2.4	-0.1	4.2	3.4
C=C(C)c1cccc(C(C)(C)NC(=O)N2CCN(c3ccc(OC)cc3)CC2)c1	7.1	2.5	0.1	0.3	1.1	-4.5
CCc1nc2ccc(C(=O)Nc3cccc(OCC(=O)N(C)C)c3)cn2c1N(C)Cc1cc2ccccc2s1	.	.	.	0.0	54.2*	6.1
Cc1nnc(NC(=O)CSc2ccccc2N)s1	-1.4	-6.0	-2.5	-0.1	9.4	-6.5
O=C(c1ccc(-c2nc3ccccc3s2)o1)N1CCN(c2ccccc2O)CC1	2.1	15.8	-2.9	-0.1	52.3*	11.8
CCOC(=O)c1c(-c2ccc(C)o2)csc1NC(=O)COC(=O)c1ccc(NC(N)=O)cc1	34.6	-24.7	-1.2	-0.4	61.2*	6.1
O=C(Nc1ccccc1)c1cn2ccccc2n1	8.9	34.7	1.0	-0.1	-12.6	-10.1
COc1cc(C=C2C(=O)c3ccccc3C2=O)ccc1O	-12.0	25.7	-0.9	-0.1	-16.2	-4.9
Oc1c(Br)cc(Br)cc1/C=N/c1nc2c(s1)CCCC2	80.1*	0.5	25.3	0.0	59.3*	-5.5
COc1ccc(N=c2oc3c(OC)cccc3cc2C(=O)NCc2ccco2)cc1OC	5.8	-9.2	1.0	-0.9	52.3*	20.1

Source: PubChem
